This is an account of results in PubChem BioAssay (NCATS).

Results filed as inconclusive are left out. Activity calls are given as the source filed them. Unless noted, the call rests on the fitted dose curve; in most records, active means well fitted curve in the direction sought with a large enough effect; inconclusive means small, poorly fitted or top-dose-only effect, or another doubt; inactive means no such curve, though single readings can be large; an effect the other way counts as inactive or inconclusive.

For assay [1], the target named is Glutathione peroxidase 1 (Homo sapiens) (UniProt P07203). Kind of assay: Primary qHTS Assay for Inhibitors of Recombinant Selenoprotein Glutathione Peroxidase 1 (GPX1) (AID 1845191). Further: nearly all actives have a fitted effect of over 65% in size. An outline of the steps:
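10 nM GPX1 + cpd, 30 min RT; start w/ 1 mM GSH, 0.5 mM cumene hydroperoxide, 0.5 mM NADPH, 100 nM GR, 0.01% BSA; buffer 50 mM Tris-HCl pH 7.5, 2 mM EDTA, 150 mM NaCl; Fl 340/450, 0 & 15 min.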

Assay [2] in a line: qHTS drug screen for cell cycle checkpoint inhibitors in PARPi-resistant BRCA-mutant ovarian cancer cell lines. (AID 1963452; calls by dose curve). As to conditions: PEO1/OlaR viability, CellTiter-Glo luminescence, 96 h, stronger effect = lower value. Put shortly: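 PEO1, PEO4 and PEO1/OlaR ovarian cancer cells, 600 per well, exposed 96 h at 37C to a dilution series. Viability read by CellTiter-Glo luminescence, normalized to DMSO and empty wells; activity summarized as Z-AUC.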

Assay [3] can be described thus: qHTS assay to identify inhibitors of the type 1 interferon - major histocompatibility complex class I in skeletal muscle: Counter screen cell viability and HiBit confirmation (AID 1347412). Further: potency means the concentration at half of the fitted maximal effect. On activity change, negative = inhibition: on the % scale 0 is the no-effect control and ±100 the full control effect. On all read-outs here: nearly all actives have a fitted effect of over 60% in size. The note with it: iHSKM muscle cells + IFN-b, HiBiT or CellTiter-Glo, 24 h; for activity change, negative = inhibition: at 45.9 µM (top of the series). An outline of the steps: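 HLA-B*08:01–HiBiT knock-in immortalized human myoblasts (C25cl48) stimulated with 4.0 ng/ml human IFN-beta and dosed with compound in a 12-point 1:3 titration (top final 46 uM). After 24 hrs at 37 C, HiBiT lytic luminescence or CellTiter Glo ATP read out.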

A short description of assay [4]: Validation of Assay for Modulators of Lamin A Splicing (AID 1459; active means well fitted curve in the direction sought with a large enough effect in the signal ratio; the % refers to the signal ratio;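 further: cells exposed to compound for two days before reading; 0% is about no effect; ratio rise marks activators and ratio drop marks inhibitors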). An outline of the steps:
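S3 HeLa cells stably expressing a lamin A-EGFP splicing minigene and DsRed2 were seeded at 600 cells/well in Opti-MEM with 2% FBS, pin-dosed, and incubated 48 hrs at 37 °C, 5% CO2. Laser-scanning cytometry (488 nm) gave GFP/RFP total intensity ratio.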

Assay [5] is described as follows: qHTS Assay for Lipid Storage Modulators (AID 1519; calls by dose curve; on activity change, negative = inhibition: on the % scale 0 is the no-effect control and ±100 the full control effect). As to conditions: Drosophila S3 cells, BODIPY lipid droplet/cell ratio, laser cytometry, cells loaded with oleic acid; for activity change, negative = inhibition: at 57.5 µM (top of the series). Put shortly: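 Cells seeded at 5,000 per well were treated with compounds over a concentration series and loaded with oleic acid (400 uM, as added). Lipid droplet fluorescence (488 nm excitation, 500-530 nm channel) was read by laser-scanning cytometry and normalized to 20 uM Triacsin C.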

Assay [6] has as its target DNA repair nuclease/redox regulator APEX1 (Homo sapiens) (UniProt P27695). Nature of the assay: qHTS Validation Assay for Inhibitors of the Human Apurinic/apyrimidinic Endonuclease 1 (APE1) (AID 1705;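 further: TAMRA fluorescence gain over two minutes as APE1 cuts a quenched THF abasic duplex; on the % scale 0 is the no-effect control and ±100 the full control effect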). An outline of the steps: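 Human APE1 was preincubated with compound for 15 min at room temperature, then 50 nM (final) THF-abasic double-stranded DNA substrate bearing 5'-TAMRA and 3'-BHQ-2 was added. Incision-driven fluorescence rise (ex 525/em 598 nm) was read kinetically.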

A short description of assay [7]: Counterscreen for APE1 Inhibitors: Fluorescent Dye Displacement Validation Assay (AID 1707).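 Further: plate controls were ThO with dsDNA and no compound for no effect and ThO without dsDNA for full effect.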 An outline of the steps:
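Assay buffer: Tris-HCl pH7.5 with 50mM NaCl, 2 mM MgCl2, 0.01% Tween-20. Dye 250 nM, duplex 50 nM final. Readout: decrease in ThO endpoint fluorescence, 480 nm excitation, 540 nm emission.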

Assay [8] has as its target ATP-dependent DNA helicase Q1 (Homo sapiens) (UniProt P46063). Nature of the assay: qHTS Validation Assay for Inhibitors of RecQ-Like Dna Helicase 1 (RECQ1) (AID 2353).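 Further: plate controls were DMSO vehicle for no effect and enzyme-free control for full effect.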 An outline of the steps:
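50 nM RECQ1T1 preincubated 15 min with compound in Tris pH 8.0 buffer with MgCl2, DTT, Tween-20 and 2.5 ug/ml poly(dI-dC); started with 200 nM TAMRA/BHQ-2 forked duplex and 2 mM ATP. Unwinding read as fluorescence (525/598 nm), two reads 2 h apart.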

Assay [9] can be described thus: Validation screen for small molecules that induce DNA re-replication in MCF 10A normal breast cells (AID 463097). Further: 0% is about no effect; nearly all actives have a fitted effect of over 60% in size. An outline of the steps: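 Readout: Hoechst nuclear fluorescence intensity, 405 ex / 500-530 em, by scanning plate imager; re-replication scored as increase in nuclei with elevated DNA content. Cells exposed to compound 48 hr, 37 C, 5% CO2 beforehand.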

Assay [10] is described as follows: Quantitative high throughput screen for delayed death inhibitors of the malarial parasite plastid, 96 hour incubation (AID 488745). Further: on the % scale 0 is the no-effect control and ±100 the full control effect; nearly all actives have a fitted effect of over 70% in size. Put shortly:
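P. falciparum carrying an integrated firefly luciferase reporter, grown in erythrocytes (2% hematocrit, 0.1% parasitemia final) in RPMI 1640/0.5% Albumax, was exposed to compound for 96 h (two generations) at 37 C, 5% CO2. Luminescence decrease indicated growth inhibition.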

Assay [11] in a line: Quantitative high throughput screen for delayed death inhibitors of the malarial parasite plastid, 48 hour incubation (AID 488752). Further: on the % scale 0 is the no-effect control and ±100 the full control effect; nearly all actives have a fitted effect of over 65% in size. Put shortly:
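Erythrocytes infected with P. falciparum carrying an integrated firefly luciferase reporter (2% hematocrit, 0.1% parasitemia final) were exposed to compounds in RPMI 1640/0.5% Albumax for 48 h at 37 C, 5% CO2. Growth inhibition was scored as reduced luminescence.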

The target of assay [12] is Thyrotropin receptor (Homo sapiens) (UniProt P16473). Kind of assay: qHTS Assay for Antagonists of the Thyroid Stimulating Hormone Receptor (AID 488980). Further: 0% is about no effect. An outline of the steps:
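HEK293 cells transfected with human TSHR, suspended in HEPES-buffered HBSS with 70 uM RO 20-1724, were treated with compounds plus TSH at EC80 (4 nM final). cAMP was measured by competitive HTRF (cryptate anti-cAMP antibody, cAMP-d2 acceptor).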

In assay [13] the target is Thyrotropin-releasing hormone receptor (Homo sapiens) (UniProt P34981). Kind of assay: qHTS for Small Molecule Agonists and Allosteric Enhancers of Human TRH Receptor: Validation Screen for Agonists (AID 493127;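 active means calcium activation more than 3 SD above the typical response in the agonist read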;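 further: intracellular calcium rise by fluo-8 fluorescence before TRH EC20 addition; 0% is about no effect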). The note with it: TRH receptor agonist cell assay; at 2 µM; stronger effect = higher value. An outline of the steps: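 TRHR-expressing cells were plated overnight in serum-containing medium, then loaded with fluo-8 calcium dye at room temperature for 30 min–1.5 h. After a 10 s baseline, compound was pin-transferred and calcium fluorescence (ex 480/em 530) read kinetically for agonist response.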

Assay [14] addresses Galactokinase (Homo sapiens) (UniProt P51570). Kind of assay: qHTS Validation Assay for Inhibitors of Human Galactokinase (GALK) (AID 493189). Further: 0% is about no effect. An outline of the steps:
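GALK (5 nM) with 35 uM ATP and 100 uM galactose in HEPES pH8.0, MgCl2, NaCl, DTT, BSA; 1 h at room temperature. Residual ATP read by Kinase-Glo Plus luminescence after 10 min.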

Assay [15] can be described thus: Validation screen for small molecules that induce DNA re-replication in SW480 colon adenocarcinoma cells (AID 504364). Further: 0% is about no effect. An outline of the steps: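 SW480 cells seeded at 250 per well were exposed to compound or DMSO for 48 hr at 37 C, 5% CO2, then stained with Hoechst for 40 min. DNA content per nucleus was imaged (405 nm ex, 500-530 nm em).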
Assay [16] can be described thus: qHTS for differential inhibitors of proliferation of Plasmodium falciparum line GB4 (AID 1816).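 Further: parasite growth measured after 72 h incubation; 0% = vehicle DMSO and -100% = reference inhibitor.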 As to conditions: Potency: Plasmodium falciparum GB4 proliferation inhibition.
The nature of assay [17]: qHTS for differential inhibitors of proliferation of Plasmodium falciparum line 3D7 (AID 1876).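 Further: parasite growth measured after three days of culture; 0% = vehicle wells and -100% = reference inhibitor wells.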
Assay [18] is described as follows: qHTS for differential inhibitors of proliferation of Plasmodium falciparum line D10 (AID 1877).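 Further: parasites grown with compound for 72 h before DNA staining; plate controls were vehicle wells for no effect and reference inhibitor wells for full effect.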
A short description of assay [19]: qHTS for differential inhibitors of proliferation of Plasmodium falciparum line HB3 (AID 1886).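 Further: parasites grown with compound for 72 h before SYBR Green readout; plate controls were vehicle for no effect and reference inhibitor for full effect.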 As to conditions: Potency: Plasmodium falciparum HB3 proliferation inhibition.
The target of assay [20] is Transient receptor potential cation channel subfamily V member 1 (Homo sapiens) (UniProt Q8NER1). Kind of assay: HTS Assay for Compounds that Act as Enhancers of the Vanilloid Receptor 1 (AID 488979). Further: 0% is about no effect. An outline of the steps:
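Calcium influx kinetics via Fluo-8 (480/520 nm) in TRPV1-expressing cells, 2000/well cultured overnight at 35.5C. Compound-alone read 3 min (agonist phase), followed by EC20 capsaicin challenge for 2 min (enhancer phase).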

[21] abbreviates: measured here: PEO1 parental Z-AUC.
[22] abbreviates: measured here: cell count channel max response.
The mark [23] stands for this setting: measured here: lipid channel max response.

Chain of Glutathione peroxidase 1 (Homo sapiens) (P07203 whole entry, looked up): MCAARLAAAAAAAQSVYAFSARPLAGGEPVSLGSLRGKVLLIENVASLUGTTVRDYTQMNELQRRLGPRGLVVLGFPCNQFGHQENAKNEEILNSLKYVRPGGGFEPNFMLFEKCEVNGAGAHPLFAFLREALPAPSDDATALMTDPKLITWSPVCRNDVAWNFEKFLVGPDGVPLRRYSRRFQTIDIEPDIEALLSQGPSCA
Chain of DNA repair nuclease/redox regulator APEX1 (Homo sapiens) (P27695 whole entry, looked up): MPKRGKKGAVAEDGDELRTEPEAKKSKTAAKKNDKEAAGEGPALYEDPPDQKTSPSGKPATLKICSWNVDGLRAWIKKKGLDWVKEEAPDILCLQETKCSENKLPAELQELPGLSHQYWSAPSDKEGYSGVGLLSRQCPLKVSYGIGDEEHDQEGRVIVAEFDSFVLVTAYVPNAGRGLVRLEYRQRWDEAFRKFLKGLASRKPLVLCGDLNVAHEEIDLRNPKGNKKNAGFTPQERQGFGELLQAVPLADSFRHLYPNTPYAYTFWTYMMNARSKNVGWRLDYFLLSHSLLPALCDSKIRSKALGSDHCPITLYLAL
Chain of ATP-dependent DNA helicase Q1 (Homo sapiens) (P46063 whole entry, looked up): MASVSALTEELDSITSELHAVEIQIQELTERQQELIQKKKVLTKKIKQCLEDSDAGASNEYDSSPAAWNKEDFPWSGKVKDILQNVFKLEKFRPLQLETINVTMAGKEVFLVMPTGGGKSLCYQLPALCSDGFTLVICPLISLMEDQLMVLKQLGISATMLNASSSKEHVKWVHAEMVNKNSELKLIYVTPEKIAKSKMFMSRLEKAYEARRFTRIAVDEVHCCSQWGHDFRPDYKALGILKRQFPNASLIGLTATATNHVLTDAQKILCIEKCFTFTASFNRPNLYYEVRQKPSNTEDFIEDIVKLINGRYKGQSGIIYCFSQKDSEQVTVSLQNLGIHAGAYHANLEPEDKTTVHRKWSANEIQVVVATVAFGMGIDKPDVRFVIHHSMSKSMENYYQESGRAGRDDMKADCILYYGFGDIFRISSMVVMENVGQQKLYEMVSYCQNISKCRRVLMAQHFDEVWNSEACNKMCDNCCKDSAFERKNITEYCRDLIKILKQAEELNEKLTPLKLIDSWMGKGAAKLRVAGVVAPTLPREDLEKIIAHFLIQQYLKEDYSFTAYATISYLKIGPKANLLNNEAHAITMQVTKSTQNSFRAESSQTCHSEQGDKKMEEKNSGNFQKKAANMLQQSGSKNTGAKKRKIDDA
Chain of Galactokinase (Homo sapiens) (P51570 whole entry, looked up): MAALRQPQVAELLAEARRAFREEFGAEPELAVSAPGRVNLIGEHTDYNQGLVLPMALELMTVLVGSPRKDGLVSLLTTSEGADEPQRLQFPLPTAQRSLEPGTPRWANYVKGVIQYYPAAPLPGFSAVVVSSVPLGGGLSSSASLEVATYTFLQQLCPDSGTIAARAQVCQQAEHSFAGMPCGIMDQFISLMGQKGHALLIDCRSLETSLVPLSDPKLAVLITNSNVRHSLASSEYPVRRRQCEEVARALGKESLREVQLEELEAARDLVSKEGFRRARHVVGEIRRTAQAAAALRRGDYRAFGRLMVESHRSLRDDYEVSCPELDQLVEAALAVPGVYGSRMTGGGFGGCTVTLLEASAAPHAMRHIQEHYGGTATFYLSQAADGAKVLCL
Chain of Transient receptor potential cation channel subfamily V member 1 (Homo sapiens) (Q8NER1 whole entry, looked up): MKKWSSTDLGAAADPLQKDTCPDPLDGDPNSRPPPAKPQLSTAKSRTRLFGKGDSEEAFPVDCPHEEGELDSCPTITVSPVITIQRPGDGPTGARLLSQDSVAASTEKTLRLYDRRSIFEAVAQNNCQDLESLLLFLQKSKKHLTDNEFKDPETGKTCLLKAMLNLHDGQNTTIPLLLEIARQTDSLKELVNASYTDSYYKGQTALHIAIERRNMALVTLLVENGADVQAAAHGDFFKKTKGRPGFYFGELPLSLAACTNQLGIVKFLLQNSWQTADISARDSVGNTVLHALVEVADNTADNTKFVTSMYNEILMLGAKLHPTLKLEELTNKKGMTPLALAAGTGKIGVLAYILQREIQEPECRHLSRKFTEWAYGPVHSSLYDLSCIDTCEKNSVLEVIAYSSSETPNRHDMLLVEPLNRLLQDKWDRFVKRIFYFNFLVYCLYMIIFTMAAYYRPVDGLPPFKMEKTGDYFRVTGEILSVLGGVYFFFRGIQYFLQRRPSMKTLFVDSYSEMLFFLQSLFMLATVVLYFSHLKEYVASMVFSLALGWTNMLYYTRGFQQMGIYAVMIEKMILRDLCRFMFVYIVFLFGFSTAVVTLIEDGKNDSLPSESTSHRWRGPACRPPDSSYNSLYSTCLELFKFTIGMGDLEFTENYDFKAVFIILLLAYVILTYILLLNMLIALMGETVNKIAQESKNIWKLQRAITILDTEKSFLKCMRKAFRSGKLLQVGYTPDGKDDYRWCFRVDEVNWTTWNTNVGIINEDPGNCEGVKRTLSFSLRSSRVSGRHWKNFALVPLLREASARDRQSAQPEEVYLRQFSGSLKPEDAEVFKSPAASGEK
Chain of Thyrotropin-releasing hormone receptor (Homo sapiens) (P34981 whole entry, looked up): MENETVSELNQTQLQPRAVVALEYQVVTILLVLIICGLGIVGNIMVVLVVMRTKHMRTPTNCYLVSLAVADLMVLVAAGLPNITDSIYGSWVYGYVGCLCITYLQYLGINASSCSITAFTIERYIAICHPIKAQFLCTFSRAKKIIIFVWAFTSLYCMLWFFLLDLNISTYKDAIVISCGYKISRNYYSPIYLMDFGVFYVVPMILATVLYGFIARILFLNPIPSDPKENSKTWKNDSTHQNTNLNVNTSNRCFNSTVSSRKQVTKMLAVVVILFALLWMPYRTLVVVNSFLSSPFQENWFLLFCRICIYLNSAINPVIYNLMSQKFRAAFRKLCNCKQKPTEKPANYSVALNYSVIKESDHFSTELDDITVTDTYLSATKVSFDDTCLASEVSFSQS
Chain of Thyrotropin receptor (Homo sapiens) (P16473 whole entry, looked up): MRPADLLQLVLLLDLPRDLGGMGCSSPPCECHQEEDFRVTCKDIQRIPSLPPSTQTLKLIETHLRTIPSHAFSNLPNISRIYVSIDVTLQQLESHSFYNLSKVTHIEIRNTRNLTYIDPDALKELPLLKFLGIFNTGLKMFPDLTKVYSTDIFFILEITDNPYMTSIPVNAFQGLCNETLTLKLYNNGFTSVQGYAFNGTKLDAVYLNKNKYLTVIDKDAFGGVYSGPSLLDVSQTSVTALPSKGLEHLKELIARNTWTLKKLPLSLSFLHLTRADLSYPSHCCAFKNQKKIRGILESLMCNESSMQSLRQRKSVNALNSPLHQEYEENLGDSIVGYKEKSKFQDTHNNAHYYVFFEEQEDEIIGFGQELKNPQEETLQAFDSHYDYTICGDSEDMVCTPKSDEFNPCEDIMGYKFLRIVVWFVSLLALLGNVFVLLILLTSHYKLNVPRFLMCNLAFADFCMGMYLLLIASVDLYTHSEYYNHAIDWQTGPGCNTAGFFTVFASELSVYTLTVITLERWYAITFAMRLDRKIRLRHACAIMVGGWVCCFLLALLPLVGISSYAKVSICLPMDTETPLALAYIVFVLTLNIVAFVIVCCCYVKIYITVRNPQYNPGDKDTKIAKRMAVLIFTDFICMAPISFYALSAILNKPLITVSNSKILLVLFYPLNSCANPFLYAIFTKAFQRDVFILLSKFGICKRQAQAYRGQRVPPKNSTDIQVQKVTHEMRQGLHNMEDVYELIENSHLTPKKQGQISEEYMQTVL

Turning to `CN1CCN(c2ccc(Nc3ncc4cc(C#N)c(=O)n(C5CCCC5)c4n3)cc2)CC1`, in [1], the Potency entry was “inactive”. The Z-AUC in assay [2] is -0.464 (inactive); in assay [2] (setting [21]), 0.47; in assay [2] (measured here: PEO4 Z-AUC), 0.542. Also, in [3] (HiBiT), the Potency was 9.91 µM (active). Also, the activity change, negative = inhibition in assay [3] (Viability) was -23.1% (inactive).
Regarding `CN(C(=O)CNC(=O)/C=C/c1cccc(Cl)c1)C1CCS(=O)(=O)CC1`, in assay [1], the Potency entry is “inactive”. Also, the Z-AUC in assay [2] was -0.555 (inactive); in [2] (setting [21]) it was -0.958; in assay [2] (measured here: PEO4 Z-AUC), -0.957.
In the case of `N#CCC1(n2cc(-c3ncnc4[nH]ccc34)cn2)CN(C2CCN(C(=O)c3ccnc(C(F)(F)F)c3F)CC2)C1`, the Z-AUC in [2] is -0.205 (inactive); in [2] (setting [21]), -0.513; in assay [2] (measured here: PEO4 Z-AUC), -0.617. The Potency in assay [3] (HiBiT) is 1.57 µM (active). The activity change, negative = inhibition in assay [3] (Viability) was 14.7% (inactive).
As for `COc1cc(=C2C=c3ccccc3=N2)[nH]/c1=C/c1[nH]c(C)cc1C`, the Potency result in assay [1] is “inactive”. The Z-AUC is 0.716 (inactive) in [2], 0.368 in assay [2] (setting [21]) and 1.02 in assay [2] (measured here: PEO4 Z-AUC). Besides, the activity change, negative = inhibition in assay [3] (HiBiT) was -23.6% (inactive). Besides, in [3] (Viability), the Potency was 1.25 µM (active).
As for `N#C/C(=C1/Nc2ccccc2S1)c1ccnc(OCc2ccc(CN3CCOCC3)cc2)n1`, the Z-AUC was 0.822 (inactive) in assay [2], 0.219 in assay [2] (setting [21]) and -0.057 in assay [2] (measured here: PEO4 Z-AUC).
As for `COc1cc(C(N)=O)ccc1NC(=O)[C@@H]1N[C@@H](CC(C)(C)C)[C@@]2(C(=O)Nc3cc(Cl)ccc32)[C@H]1c1cccc(Cl)c1F`, the Potency entry in assay [1] was “inactive”. Besides, the Z-AUC in [2] was -0.18 (inactive); in assay [2] (setting [21]) it was -0.499; in assay [2] (measured here: PEO4 Z-AUC), -0.498. Also, the activity change, negative = inhibition in [3] (Viability) was -16.3% (inactive).
As for `COC1CC(C(=O)c2ccc3c(N)ncc(-c4ccc(-c5cnn(C)c5)cc4)c3n2)C1` (stereo not given), the Potency entry in [1] is “inactive”. In addition, the figures for the Z-AUC in assay [2], in assay [2] (setting [21]) and in assay [2] (measured here: PEO4 Z-AUC) were -1.33 (inactive), -1.16 and -1.1, respectively. In assay [3] (Viability), the activity change, negative = inhibition is 4.77% (inactive).
For the compound `CNC(=O)[C@H]1O[C@@H](n2cnc3c(NCc4cccc(I)c4)ncnc32)[C@H](O)[C@H]1O`, the outcome in assay [4], in [9], in [12], in assay [14] and in [15] was inactive. Also, in [5], the activity change, negative = inhibition is 1.11% (inactive). In addition, the max response in [5] (setting [22]) is 54.7%; in assay [5] (setting [23]), 56.8%. The Potency result in assay [6], in [7], in [8], in [10] and in [11] was “inactive” throughout. For the same compound, the activation in assay [13] is 1.38% (inactive).
For `Nc1nc2c(c(=O)[nH]1)N1CN(c3ccc(C(=O)N[C@@H](CCC(=O)O)C(=O)O)cc3)CC1CN2` (stereo not given in full), the Potency result in assay [1] is “inactive”. For the same compound, the Z-AUC in assay [2] is -1.54 (inactive); in [2] (setting [21]) it was -1.06; in assay [2] (measured here: PEO4 Z-AUC), -0.345. Also, the activity change, negative = inhibition in [3] (Viability) was -12% (inactive).
For the compound `NC(=O)c1cccc2c(NC(CN3CCC3)c3ccc(Cl)c(C(F)(F)F)c3)ncnc12` (stereo not given), the Potency result in assay [1] was “inactive”. Moreover, the Z-AUC was 0.286 (inactive) in assay [2], 0.149 in assay [2] (setting [21]) and 0.205 in [2] (measured here: PEO4 Z-AUC). For the same compound, the activity change, negative = inhibition in assay [3] (HiBiT) was -0.923% (inactive).
Regarding `Cc1cn([C@H]2C[C@@H](N=[N+]=[N-])[C@@H](CO)O2)c(=O)[nH]c1=O`, the call in assay [4], in assay [9], in [20], in assay [14] and in assay [15] was inactive. Moreover, the activity change, negative = inhibition in assay [5] is 0.117% (inactive). The results for the max response in assay [5] (setting [22]) and in assay [5] (setting [23]) were -9.17% and -8.16%, respectively. In addition, the Potency result in assay [6], in assay [7], in assay [16], in [17], in assay [18] and in [19] was “inactive” in each case. Further, the Potency result in assay [8], in assay [10] and in [11] was “inactive” each time.
